Source: PubChem BioAssay (several laboratories)
Bead autofluor – counter-screen for toxin protease inhibitors: compound fluorescence. compound autofluorescence counterscreen, microsphere flow cytometry; active compounds read high. fluorescence intensity (concentration not given with the values). AID 624483. actives 3.1% (n = 360,000); in the data active = fluorescence intensity above about 16000; inconclusive = no clear call, values can overlap the other calls
SARS 3CLpro inh – SARS-CoV 3CLpro protease inhibition | P0C6X7 | recombinant SARS-CoV 3CLpro, quenched FRET peptide cleavage | inhibition, % at 6 µM | actives 0.14% (n = 290,000) | AID 1706; in the data active = inhibition above about 12%
Anthrax LF inh2 – anthrax lethal factor protease inhibition | P15917 | multiplex microsphere protease cleavage assay, LF | inhibition, % at 10 µM | actives 0.12% (n = 360,000) | AID 588501
Target sequence (P15917 whole entry, looked up): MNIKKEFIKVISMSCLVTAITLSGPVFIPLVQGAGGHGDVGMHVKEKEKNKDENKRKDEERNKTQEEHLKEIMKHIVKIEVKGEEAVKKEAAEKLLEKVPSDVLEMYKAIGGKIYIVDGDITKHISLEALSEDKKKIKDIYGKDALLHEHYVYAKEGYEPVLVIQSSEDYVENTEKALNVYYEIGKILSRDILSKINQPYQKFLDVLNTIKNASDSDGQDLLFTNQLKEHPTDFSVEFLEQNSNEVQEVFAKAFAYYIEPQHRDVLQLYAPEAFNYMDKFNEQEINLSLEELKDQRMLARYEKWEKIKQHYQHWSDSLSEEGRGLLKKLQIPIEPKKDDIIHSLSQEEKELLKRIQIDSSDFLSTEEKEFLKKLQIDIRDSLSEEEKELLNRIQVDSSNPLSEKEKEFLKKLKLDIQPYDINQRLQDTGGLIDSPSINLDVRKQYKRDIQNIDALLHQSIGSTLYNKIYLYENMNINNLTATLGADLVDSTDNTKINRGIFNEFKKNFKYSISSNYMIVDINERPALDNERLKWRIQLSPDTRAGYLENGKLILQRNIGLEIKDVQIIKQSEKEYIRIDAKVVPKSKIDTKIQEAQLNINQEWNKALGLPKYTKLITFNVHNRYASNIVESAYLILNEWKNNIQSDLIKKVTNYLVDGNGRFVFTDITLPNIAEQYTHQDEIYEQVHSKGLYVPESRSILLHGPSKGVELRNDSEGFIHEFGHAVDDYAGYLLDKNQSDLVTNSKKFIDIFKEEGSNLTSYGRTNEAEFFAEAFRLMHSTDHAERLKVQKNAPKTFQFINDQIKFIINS
BJeLR viability – kills HRASV12-expressing BJeLR cells. inhibition, % (concentration not given with the values). BJeLR (HRASV12) viability, CellTiter-Glo ATP luminescence, 48 h. actives 0.17% (n = 300,000); in the data active = inhibition above about 50%; inconclusive = no clear call, values can overlap the other calls
BoNT F protease – blocks Botulinum neurotoxin F light chain protease; Multiplex microsphere protease cleavage assay, flow cytometry; actives 0.22% (n = 360,000); inhibition, % at 10 µM; in the data active = inhibition above about 35%, passing the limit was not always enough; inconclusive = no clear call, values can overlap the other calls
BoNT-A LC inh2 – blocks Botulinum neurotoxin A light chain protease | inhibition, % at 10 µM | AID 588499 | multiplex microsphere protease substrate cleavage, flow cytometry | actives 0.17% (n = 360,000)
Hits are given with their value; - = inactive; ? = inconclusive; . = no result shown. Most compounds without a hit are left out; they make up all but 3.6% or so of the library. Cut-off read from the data, not from the text of the source, unless noted: active = inhibition above about 30%; inconclusive = no clear call, values can overlap the other calls; inactive = below that.

SMILES | Bead autofluor | SARS 3CLpro inh | Anthrax LF inh2 | BJeLR viability | BoNT F protease | BoNT-A LC inh2
COc1ccc2cc(C(=O)C3CCCN(C(=O)c4cc5nc(C)cc(C)n5n4)C3)ccc2c1 (configuration not stated) | - | - | - | - | - | -
CCOC(=O)C1CCN(C(=S)Nc2cc(OC)c(OC)cc2C(=O)OC)CC1 | 20685 | - | - | - | - | -
Cc1ccc(S(=O)(=O)Nc2ccc(Nc3ccccc3)cc2)cc1 | - | - | - | - | - | -
CCOC(=O)c1sc(-c2ccc(Br)cc2)cc1N | 18598 | - | - | - | - | -
COc1cccc(-c2cc(C(=O)Nc3cc(C)on3)no2)c1 | 22051 | - | - | - | - | -
CCN(CC)c1ccc(/C=C(/C#N)c2nc3ccc(C)cc3[nH]2)c(OC(C)C)c1 | 27707 | - | - | - | 64.2 | -
CN(CC(=O)N1CCCC1)S(=O)(=O)c1cc(Cl)ccc1Cl | 22425 | - | - | - | - | ?
Nc1cc(=O)[nH]c(SCC(=O)Nc2ccc(F)c(Cl)c2)n1 | 21150 | - | - | - | - | -
CCOC(=O)c1cccnc1SC(CC)C(=O)NCc1ccco1 (configuration not stated) | 24254 | - | - | - | - | -
Cc1cccc(C(=O)OCC(=O)N(C)c2ccccc2)c1C | - | - | - | - | - | -
CCOC(=O)C1=C(C)Nc2ncnn2C1c1cccs1 (configuration not stated) | - | - | - | - | - | -
O=C(COc1ccccc1)Nc1cccc(-c2nc3ccccc3[nH]2)c1 | - | - | - | - | - | -
Cc1cc(C(=O)CSc2nc(N)cc(=O)[nH]2)c(C)n1CC1CCCO1 (configuration not stated) | - | . | - | . | - | -
Cc1cc(C)c2c(CN3CCN(CCO)CC3)cc(=O)oc2c1 | 23234 | - | - | - | - | -
CC(CCc1ccccc1)NC(=O)CCCn1ncn2c(cc3occc32)c1=O (configuration not stated) | - | - | - | - | - | -
Cc1cc2ccccc2c(=O)n1CC(=O)N1CCN(c2cccc(Cl)c2)CC1 | - | - | - | - | - | -
Cc1ccc2[nH]c3c(=O)n(CCCN4CCN(C)CC4)cnc3c2c1 | 23434 | - | - | - | - | -
Cc1ccc(N2C(=O)C3C4C=CC(C4)C3C2=O)cc1C (configuration not stated) | 22226 | - | - | - | - | -
COc1ccc(OC)c(N/C=C2/CCCCC2=O)c1 | 21967 | - | - | - | - | -
CCCn1c(N)c(C(=O)CSc2nc3ncc(Cl)cc3[nH]2)c(=O)[nH]c1=O | - | . | - | . | - | -
O=[N+]([O-])CC(=Nc1ccc(F)cc1)N/N=C\c1oc(O)c2ccccc12 | . | - | . | - | . | .
Cc1ccc(S(=O)(=O)CC2CSc3nc(N)cc(=O)n32)cc1 (configuration not stated) | 21227 | - | - | - | - | ?
CC(C)C(NC(=O)c1ccc(C(C)(C)C)cc1)C(=O)NCC1(N(C)C)CCCCC1 (configuration not stated) | - | - | - | - | - | -
CCCCOc1c(Br)cc(CNCCCN2CCOCC2)cc1OC | - | - | - | - | - | -
COc1ccccc1-n1c(SCC(=O)Nc2ccccc2F)nc2[nH]ncc2c1=O | 16242 | - | - | - | - | ?
SMILES | Bead autofluor | SARS 3CLpro inh | Anthrax LF inh2 | BJeLR viability | BoNT F protease | BoNT-A LC inh2
COc1ccc(OCC(=O)NNC(=O)CCc2ccccc2)cc1 | - | - | - | - | - | -
Cn1c2c(c(=O)n(C)c1=O)CN(CCCN1CCOCC1)CN2 | 16352 | - | - | - | - | -
O=C(Nc1cccc2c1CCCC2)c1ccco1 | 20290 | - | - | - | - | -
Cc1cc(C)c(OCCN2C(=O)NC(C)(C)C2=O)c(Cl)c1 | 22616 | - | - | - | - | -
Cn1c(/C=C/c2ccccc2)nc2ccccc21 | - | - | - | - | - | -
CN(C(=O)c1ccccc1)C1c2c(ccc3ccccc23)OCC1CO (configuration not stated) | - | - | - | - | - | -
COC(=O)/C(=C(/F)Sc1cc(C)c(O)c(C)c1)C(F)(F)F | 22354 | - | - | - | - | -
Cc1nc(-c2cccc(NS(=O)(=O)c3cccc4ccccc34)c2)cs1 | 22200 | - | - | - | - | ?
O=C(C1CSC2(c3ccc(F)cc3)CCC(=O)N12)N1CCCCCC1 (configuration not stated) | 20230 | - | - | - | - | -
Cc1ccccc1C(=O)c1c[nH]c(C(=O)NCc2ccco2)c1 | - | - | - | - | - | -
Cc1ccc(NC(=O)c2c(C(F)(F)F)nn(C)c2Cl)cc1C | 19260 | - | - | - | - | ?
O=CNCCCc1nc2ccccc2n1Cc1ccccc1 | 16906 | - | - | - | - | -
COc1cccc(NC(=O)COC(=O)c2c3c(nc4ccccc24)CCC(C)C3)c1 (configuration not stated) | 19387 | - | - | - | - | -
O=C(Nc1cnccn1)c1ccc(Cl)cc1 | - | - | - | - | - | -
C[C@@H]1COc2cc(N(C)CCO)ccc2S(=O)(=O)N1 | - | . | - | . | - | -
COc1ccccc1N(CC1CO1)S(=O)(=O)c1ccc(C)cc1 (configuration not stated) | - | - | - | - | - | -
O=C(COc1ccc(S(=O)(=O)NC2CCCCC2)cc1Cl)N1CCN(c2ccccc2)CC1 | 22544 | - | - | - | - | ?
Cc1cc(N2CCN(C)CC2)nc2ccc(NC(=S)N3CCCCC3)cc12 | - | - | - | - | - | -
CCOc1cc(C2C(C(=O)OC)=CN(Cc3ccc(Cl)cc3)C=C2C(=O)OC)ccc1O | - | - | - | - | 48 | -
Cc1ccc(NC(=O)N2CCCC2C(=O)Nc2nnc(C(C)C)s2)cc1 (configuration not stated) | - | - | - | - | - | -
CCCC1=C(C(=O)OCC)C(/C=C/c2ccccc2)n2ncnc2N1 (configuration not stated) | 21846 | - | - | - | - | ?
Cc1c(NC(=O)C(C)Sc2nc3ccccc3c(=O)n2CCO)c(=O)n(-c2ccccc2)n1C (configuration not stated) | 21769 | - | - | - | - | -
COCC(C)NS(=O)(=O)c1ccccc1 (configuration not stated) | - | - | - | - | - | -
COC(=O)c1c(NC(=O)CSc2nnnn2-c2ccccc2)sc2c1CCC(C(C)(C)C)C2 (configuration not stated) | 23374 | - | - | - | - | -
CCCn1c(SCC(=O)C(C)(C)C)nc2ccccc21 | - | - | - | - | - | -
Cc1ccc(Cl)cc1-c1cc(C(=O)NCC2CCCCC2)[nH]n1 | - | . | - | . | - | -
O=C(Nc1ccc2c3c(cccc13)CC2)c1ccco1 | - | - | - | - | - | -
Cc1cc(S(=O)(=O)N2CCCC2)c(C)s1 | 20695 | - | - | - | - | -
Cc1ccc(CNC(=O)CCC2CCCN(C(=O)c3ccc4c(c3)OCO4)C2)o1 (configuration not stated) | - | - | - | - | - | -
Cc1nn(C)c(Oc2cccc(C(F)(F)F)c2)c1C=O | - | - | - | - | - | -
